# From PubChem BioAssay (NCI)
# Compounds without any hit were thinned out: in the full panel of roughly 83,000, 20% have a hit.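 Single-concentration screen, 48 h exposure, 96-well plates. Endpoint: percent growth. Below 10 = active.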 Unmarked numbers belong to inactive results. Calls of active or inactive are those of the source.
# System: TK-10 renal
# Test: NCI-60 one-dose screen, 48 h (100 = growth as untreated, 0 = no growth, -100 = all killed)
# Conditions: 10 µM unless noted
row,SMILES,growth
1,CC(=NNc1ncnc2ccccc12)c1ccc(S(C)(=O)=O)cc1,152%
2,O=C(N/N=C/c1ccco1)c1[nH]c2ccc(Br)cc2c1-c1ccccc1,98.7%
3,COc1ccc(NC2=CC(=O)C(C)=C(C)C2=O)cc1,156%
4,CN1C(=S)N(C)C2C1NN=C1SC(c3ccccc3)=CC(=O)N12 (stereo not given),97.7%
5,CC1=C(C)C(=O)C(Nc2ccccc2)=C(Cl)C1=O,128%
6,C#Cc1nc(C2=C(C)/C(=N/OCc3ccccc3)CC2)cs1,158%
7,COc1cc(/C=C/C(=O)c2ccc(C(F)(F)F)cc2)ccc1Oc1nc(NCCO)nc(N2CCOCC2)n1,111%
8,CN1C(=O)N(c2ccccc2)C2N=C(N/N=C/c3ccccc3)SC21 (stereo not given),61.7%
9,COc1ccc(C(=O)c2cc(C(=O)/C=C/c3c(Cl)cccc3Cl)c3cc(C)ccn23)cc1,119%
10,Cn1cc(-c2cc(N)n3nc(-c4cn(C)c5ccc(F)cc45)cc3n2)c2cc(F)ccc21,48.7%
11,C=CCSc1ccc2c(c1)C(N1CCNCC1)=Nc1ccccc1O2,85% [8.25 µM]
12,COc1ccc(-c2nc3ccc(-c4nnc(SCC(=O)Nc5ccc(C(=O)/C=C/c6ccccc6)cc5)o4)cc3[nH]2)cc1OC,133%

# System: ACHN renal
# Test: as above
# Conditions: 10 µM unless noted
row,SMILES,growth
1,COC(=O)C(Cc1ccccc1)NS(=O)(=O)/N=C1\NC(=O)NC1=C(Cl)Cl (stereo not given),98.1%
2,[Cl][Ru].c1ccc(-c2cccc(-c3ccccn3)n2)nc1.c1ccc(-c2ccnc3c2ccc2c(-c4ccccc4)ccnc23)cc1,96.7%
3,NS(=O)(=O)c1ccc(Nc2nc(Nc3ccccc3)nc(-n3nc(-c4ccccc4)cc3-c3ccccc3)n2)cc1,15.3%
4,COc1ccccc1/C=C/C=N/NC1=NC2C(S1)N(C)C(=O)N2C (stereo not given),46.3%
5,O=C(c1ccc(O)cc1)C1[C@H](c2ccc(Cl)cc2)[C@@H](c2ccccc2)NC12C(=O)Nc1ccc(Cl)cc12 (stereo not given in full),16.8%
6,Nc1cc(-c2c[nH]c3ccccc23)nc2cc(-c3c[nH]c4ccccc34)nn12,51.6%
7,Cc1nc2cnc(N)c(C#Cc3cncc(C(=O)Nc4ccc(Cl)c(C(F)(F)F)c4)c3)c2nc1C,30.3%
8,CCN1C(=S)N(CC)C2C1N=C(SC)N2/N=C/C=C/c1ccccc1[N+](=O)[O-] (stereo not given),78.1%
9,COc1ccc(/C=N/NC(=O)c2[nH]c3ccc(Br)cc3c2-c2ccccc2)o1,28.1%
10,NS(=O)(=O)c1cccc(Nc2nc(SCC(=O)c3ccc([N+](=O)[O-])cc3)nc3ccccc23)c1,45.8%
11,COc1cc(/C=C/C(=O)c2ccccc2)ccc1Oc1nc(NCCO)nc(N2CCOCC2)n1,98.4%
12,COC1CCN(Cc2ccc3c(NNC(=O)c4cnccn4)nc4cc(F)ccc4n23)C1 (stereo not given),14.1%
13,CS(=O)(=O)Nc1ccc(-c2nn(-c3ccc(S(C)(=O)=O)cc3)cc2/C=C/C(=O)c2ccc(NC(=O)CO[N+](=O)[O-])cc2)cc1,96.1%
14,O=C(Nc1nc2ccc(O)cc2s1)c1cccc(C(F)(F)F)c1,53%
15,c1ccc2c(NCCCn3ccnc3)c3oc4ccccc4c3nc2c1,-7.51% (active)
16,CC(C)NC(=O)c1cc(-c2ccc(NC(=O)Nc3ccc(N4CCOCC4)c(C(F)(F)F)c3)cc2)nc2cccnc12,62.7%
17,Cn1c(SCC(=O)c2cccs2)nc2ccccc2c1=O,91.7%
18,CS(=O)(=O)c1ccc(-c2nc3ccccn3c2/C=N/Nc2nc(-c3ccc(Br)cc3)cs2)cc1,103%
19,Clc1ccc2c(NCCCn3ccnc3)c3oc4ccccc4c3nc2c1,18.1%

row,SMILES,growth
1,CCN1C(=S)N(CC)C2C1NN=C1SC(c3ccccc3)=CC(=O)N12 (stereo not given),103%
2,COc1ccc(-c2csc(N/N=C/c3c(-c4ccc(S(C)(=O)=O)cc4)nc4ccccn34)n2)cc1,102%
3,CSCCC(C(=O)O)N1C(=O)/C(=C/c2ccc(O)c(O)c2)SC1=S (stereo not given),99.9%
4,O=C1Nc2cc(Cl)ccc2/C1=C\c1ccc(OCc2ccc(Br)cc2F)cc1,-83% (active)
5,CN(C)CCCOc1c2ccc(Cl)cc2nc2c1oc1ccc(Cl)cc12,-85.6% (active)
6,O=C(N/N=C/c1ccc(Br)s1)c1[nH]c2ccc(Br)cc2c1-c1ccccc1,26.7%
7,CC(=NNc1ncnc2ccccc12)c1ccc(S(C)(=O)=O)cc1,103%
8,O=C(N/N=C/c1ccco1)c1[nH]c2ccc(Br)cc2c1-c1ccccc1,29.3%
9,COc1ccc(NC2=CC(=O)C(C)=C(C)C2=O)cc1,96.1%
10,CN1C(=S)N(C)C2C1NN=C1SC(c3ccccc3)=CC(=O)N12 (stereo not given),96.8%
11,CC1=C(C)C(=O)C(Nc2ccccc2)=C(Cl)C1=O,100%
12,C#Cc1nc(C2=C(C)/C(=N/OCc3ccccc3)CC2)cs1,0.823% (active)
13,COc1cc(/C=C/C(=O)c2ccc(C(F)(F)F)cc2)ccc1Oc1nc(NCCO)nc(N2CCOCC2)n1,86.2%
14,CN1C(=O)N(c2ccccc2)C2N=C(N/N=C/c3ccccc3)SC21 (stereo not given),49.1%
15,COc1ccc(C(=O)c2cc(C(=O)/C=C/c3c(Cl)cccc3Cl)c3cc(C)ccn23)cc1,101%
16,Cn1cc(-c2cc(N)n3nc(-c4cn(C)c5ccc(F)cc45)cc3n2)c2cc(F)ccc21,-38.6% (active)
17,CC(C)(C)Nc1nc2c(OCCc3ccccc3)cccn2c1-c1cccc(F)c1,5.29% (active)
18,C=CCSc1ccc2c(c1)C(N1CCNCC1)=Nc1ccccc1O2,70.3% [8.25 µM]
19,COc1ccc(-c2nc3ccc(-c4nnc(SCC(=O)Nc5ccc(C(=O)/C=C/c6ccccc6)cc5)o4)cc3[nH]2)cc1OC,96.3%
